Compounds with a hit are over-represented: about 4.5% of the library has one in this group of screens.
CSC inhib – cancer stem cell viability inhibitors, primary screen, luminescence; cancer stem cell-like cells viability; inhibition, % at 7.5 µM; 300,000 compounds, 1.1% hits; AID 2717, 2010; in the data active = inhibition above about 75%; tested in HMLE shEcad cells
697 NFkB inh – inhibitors of PMA/ionomycin-induced NF-kB reporter, 697 cells, primary screen, B-cell NF-kB inhibitor project, cell-based, luminescence, uHTS; 697 B-cell NF-kB luciferase reporter, 16 h; inhibition, % at 4 µM; 330,000 compounds, 0.33% hits; AID 435022, 2010; in the data active = inhibition above about 35%
Mdm2 MdmX PPI – inhibitors of human Mdm2-MdmX association, primary screen, cell-based, luminescence, split luciferase, SaOS-2, uHTS; Protein Mdm4 (Homo sapiens) + E3 ubiquitin-protein ligase Mdm2 (Homo sapiens), …; SaOS-2 split-luciferase Mdm2/MdmX complementation; inhibition, % at 8 µM; 330,000 compounds, 3% hits; AID 485346, 2010;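 active = inhibition of at least 50% at 8 µM in the primary screen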
Target sequence (O15151 whole entry, looked up): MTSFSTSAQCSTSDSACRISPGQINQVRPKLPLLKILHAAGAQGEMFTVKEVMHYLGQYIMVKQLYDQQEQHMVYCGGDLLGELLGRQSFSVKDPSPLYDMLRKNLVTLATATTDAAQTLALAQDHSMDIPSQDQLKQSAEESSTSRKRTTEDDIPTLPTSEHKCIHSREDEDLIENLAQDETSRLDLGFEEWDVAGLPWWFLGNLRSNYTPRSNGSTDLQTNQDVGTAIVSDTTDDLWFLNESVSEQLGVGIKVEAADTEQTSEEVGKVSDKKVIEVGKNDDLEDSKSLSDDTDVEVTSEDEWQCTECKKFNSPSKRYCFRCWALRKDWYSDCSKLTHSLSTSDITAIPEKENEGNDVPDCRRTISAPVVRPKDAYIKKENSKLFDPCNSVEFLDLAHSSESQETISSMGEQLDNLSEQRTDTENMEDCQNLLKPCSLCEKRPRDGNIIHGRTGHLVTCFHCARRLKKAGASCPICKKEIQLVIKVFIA
Target sequence (Q00987 whole entry, looked up): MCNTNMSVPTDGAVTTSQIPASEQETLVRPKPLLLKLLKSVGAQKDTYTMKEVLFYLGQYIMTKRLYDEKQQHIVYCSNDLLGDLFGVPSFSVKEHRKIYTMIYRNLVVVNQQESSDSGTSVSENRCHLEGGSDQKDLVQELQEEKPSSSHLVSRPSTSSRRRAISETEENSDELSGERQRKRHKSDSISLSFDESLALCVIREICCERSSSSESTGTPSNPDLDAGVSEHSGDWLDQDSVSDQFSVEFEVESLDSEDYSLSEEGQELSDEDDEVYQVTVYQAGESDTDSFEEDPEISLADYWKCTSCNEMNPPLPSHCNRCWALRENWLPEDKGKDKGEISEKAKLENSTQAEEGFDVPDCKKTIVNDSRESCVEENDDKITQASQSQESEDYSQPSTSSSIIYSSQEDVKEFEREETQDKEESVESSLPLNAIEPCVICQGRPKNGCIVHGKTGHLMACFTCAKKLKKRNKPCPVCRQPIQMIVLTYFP
Gli-Sufu block – Gli-Sufu pathway antagonists, primary screen, luciferase luminescence, Sufu-KO-LIGHT cells, uHTS | Sufu-KO-LIGHT fibroblasts, Gli luciferase reporter luminescence | inhibition, % at 5 µM | 340,000 compounds, 0.74% hits;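 active = inhibition above about 55%, limit read from the data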
Jurkat NFkB inh – inhibitors of induced NF-kB luciferase reporter, primary screen, TCR NF-kB activation inhibitor project, cell-based, luminescence, uHTS; Jurkat, PMA/ionomycin-induced NF-kB luciferase reporter; inhibition, % at 4 µM; 330,000 compounds, 0.53% hits; in the data active = inhibition above about 50%
Beta cell apopt – inhibitors of cytokine-induced beta cell apoptosis, primary screen, luminescence; INS-1E cytokine-induced death, ATP luminescence, 48 h; percent of positive-control rescue, neutral wells zero; protection from apoptosis, % (no concentration beside the values); 300,000 compounds, 0.8% hits; AID 435005, 2010;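 active = Every replicate reaches about 75%, or at least half do and their mean reaches it too, limit read from the data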;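 also: higher means more ATP so stronger rescue from cytokine killing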
Mdm2 MdmX conf – Mdm2-MdmX complex disruptors, retested hits, confirmation, luminescence, single concentration; Mdm2-MdmX binding, luminescent assay; shares compounds with Mdm2 MdmX PPI; AID 489028, 2010; inhibition, % at 8 µM; 10,000 compounds, 55% hits; in the data active = inhibition above about 40%
Full FLuc ctr – full-length luciferase signal inhibition, confirmation, counter-screen for Mdm2/MdmX interaction inhibitor project, cell-based, single concentration, SaOS-2; shares compounds with Mdm2 MdmX PPI; inhibition, % at 8 µM; 6,200 compounds, 77% hits; SaOS-2 full-length luciferase counterscreen, luminescence; AID 504607, 2011;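 active = mean inhibition at 8 µM reaching about 37%, which flags the compound as non-specific, limit read from the data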;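 also: p53-null SaOS-2 cells with luciferase driven by a doxycycline-inducible promoter; compound on cells about two nights before reading with doxycycline added after day one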
A number is an active result; 0 = inactive; ? = inconclusive; - = no result shown.

SMILES	CSC inhib	697 NFkB inh	Mdm2 MdmX PPI	Gli-Sufu block	Jurkat NFkB inh	Beta cell apopt	Mdm2 MdmX conf	Full FLuc ctr
CCCC1(c2ccccc2)NC(=O)N(CC(=O)Nc2sc(-c3ccccc3)cc2C(=O)OCC)C1=O (stereo not given)	0	0	77	0	0	0	55	53
CN1CCN(c2nc3ccccc3nc2C(C#N)C(=O)OC2CCCCC2)CC1 (stereo not given)	0	0	51	0	0	0	0	84
CCCCCc1ccc(-c2cn(Cc3ccc(C)cc3)nn2)cc1	0	0	0	0	0	0	-	-
CCOC(=O)c1c(-c2ccc(C)o2)csc1NC(=O)COC(=O)c1ccc(NC(N)=O)cc1	0	0	69	0	0	0	0	-
Cc1c(Cl)ccc2c(C(=O)NCCN3CCCCC3)cc(-c3ccccn3)nc12	0	0	0	0	0	0	0	60.6
COc1ccc(NC(=O)c2sc3nc(C)nc(N4CCN(c5ccccn5)CC4)c3c2C)cc1Cl	0	0	51.4	0	0	0	0	-
CCN(C(=O)N1CCOCC1)c1ccccc1C	0	0	0	0	0	0	-	-
Fc1ccc(NC(=S)NNc2ncc(C(F)(F)F)cc2Cl)c(F)c1	0	0	77	0	0	0	49	67
C[C@H]1[C@H](C)CC[C@]2(C(=O)O)CC[C@]3(C)C(=CC[C@@H]4[C@@]5(C)C[C@@H](O)[C@H](O)C(C)(C)[C@@H]5CC[C@]43C)[C@H]12	95	0	68	0	0	0	0	-
Cc1nnc(N2C(=O)C(=O)/C(=C(/O)c3ccc4c(c3)OCCO4)C2c2ccc([N+](=O)[O-])cc2)s1 (stereo not given)	0	0	0	-	0	-	-	-
CCc1noc(C)c1C(=O)Nc1cc(Cl)ccc1N1CCOCC1	-	0	0	0	0	0	-	-
S=C(Nc1ccc(Cl)cc1)c1nc2ccccc2s1	0	0	0	0	0	-	-	-
CN(C)CCN(C)Cc1ccccc1Sc1cccc2ccccc12	-	0	64	0	0	0	43	69
O=C(Cc1cccc(NC(=O)C2CCCN(C(=O)C3CCCCC3)C2)c1)Nc1cccc(C(=O)N2CCCCC2)c1 (stereo not given)	-	-	-	0	-	-	-	-
C=CCN1C(=O)c2ccc(C(=O)Nc3ccccn3)cc2C1=O	0	0	0	0	0	0	-	-
CCOC(=O)N1CCN(S(=O)(=O)c2ccc(C(=O)Nc3sc4c(c3C(N)=O)CCN(CC)C4)cc2)CC1	0	0	79.4	0	0	-	0	-
COc1ccc(C(=O)Nc2nc3cc(OC)c(OC)cc3c(=O)[nH]2)cc1	0	0	71	0	0	0	0	-
COc1cc(Br)c(/C=C/c2ccc3cccc(O)c3n2)cc1OC	0	0	73.6	0	0	0	51.6	47.0
O=C1CSc2ccc(S(=O)(=O)CCC(=O)NC3CCCCC3)cc2N1	0	0	0	0	0	0	-	-
Cc1ccc2cc(CN(CC3CCCO3)C(=S)NCc3ccco3)c(=O)[nH]c2c1C (stereo not given)	0	0	83.1	0	0	0	57.7	37.2
C=CCc1cc(/C=C2/NC(=S)NC2=O)cc(OC)c1O	0	0	55	0	0	0	0	-
COc1cccc(CC(NC(C)=O)C(=O)NC2CCN(C(=O)c3ccc(Cl)cc3)CC2)c1OC (stereo not given)	0	0	0	0	0	0	-	-
CCC/C(=C1/c2ccccc2C(=O)N1c1ccccc1)c1ccc2[nH]ccc2c1	134.8	0	59.1	0	0	0	52.4	45.4
O=Cc1cccc(Oc2ccc([N+](=O)[O-])cc2[N+](=O)[O-])c1	0	0	64	0	0	0	0	-
Cn1c2ccccc2c(=O)c2ccc(C#CC3(O)CCCCC3)cc21	0	0	83	0	0	0	75	146
SMILES	CSC inhib	697 NFkB inh	Mdm2 MdmX PPI	Gli-Sufu block	Jurkat NFkB inh	Beta cell apopt	Mdm2 MdmX conf	Full FLuc ctr
COc1ccc(N/C=C/C(=O)c2ccc(OC)c(OC)c2)cc1	0	0	0	0	0	-	-	-
CCOCCCNC(=O)c1ccc(Cn2c(=S)[nH]c3c([nH]c4ccc(OC)cc43)c2=O)cc1	0	0	0	0	0	0	-	-
Cn1c(/C=C/c2ccc(Br)cc2)c([N+](=O)[O-])c(=O)n(C)c1=O	0	0	84.3	0	0	0	52.2	0
O=C(COc1ccc(F)cc1Cl)Nc1cc(S(=O)(=O)N2CCOCC2)ccc1N1CCCCC1	0	0	0	0	0	0	-	-
CC(=O)c1nn(-c2cccc(Br)c2)cc1C(=O)c1ccc(Br)cc1	0	0	56	0	0	0	0	-
Cc1ccc(-c2nn(-c3ccccc3)cc2/C=N/NC(=O)c2ccc(Br)o2)cc1	0	0	83	0	0	136	0	-
Cc1cc(-c2ccc(C)c(S(=O)(=O)NCC3CCN(Cc4cccc(F)c4)CC3)c2)on1	0	0	0	0	0	0	-	-
CCCCC(=O)Nc1ccc(C(=O)Nc2ccc(S(=O)(=O)Nc3ccc(C)cc3)cc2)cc1	0	0	63	0	0	0	0	41
CS(=O)(=O)c1ncc(Cl)c(C(=O)Nc2ccc(OC(F)F)cc2)n1	134.8	0	92.1	0	0	?	99.7	52.4
CCOC(=O)C1=C(C)NC(C)=C(C(=O)OCC)C1C(=O)OCC(=O)N1CCOCC1	0	0	0	0	0	0	-	-
Cc1ccc(-c2nc(NCCCO)c3ccccc3n2)cc1	0	0	0	0	0	0	-	-
CS(=O)(=O)c1sc(C#N)c2c1C(=O)CC(c1ccccc1)C2 (stereo not given)	109.6	0	99.2	0	0	39.1	99.8	0
COc1ccc2[nH]c(=O)c(CN(Cc3cccs3)S(=O)(=O)c3cccc4nsnc34)cc2c1	-	0	75	0	0	-	76	45
O=C(O)CCCNC(=O)C(c1ccccc1)c1ccccc1	0	0	0	0	0	0	-	-
COc1cc(/C=C/C(=O)c2cccc([N+](=O)[O-])c2)cc(OC)c1OC	0	0	52	0	0	0	0	-
CCCCNC(=O)c1ccc(Cn2c(=S)[nH]c3c([nH]c4ccc(OC)cc43)c2=O)cc1	140	0	89	0	0	101	0	-
COc1cc(C2NC(=O)NC(C)=C2C(=O)OC2CCCCC2)cc(Cl)c1O (stereo not given)	0	0	0	0	0	0	-	-

From PubChem
